Source: PubChem BioAssay
HCMV inh – inhibitors of human cytomegalovirus. activity change, negative = inhibition, % at 57.5 µM. AID 1259415. 410,000 tested, 4.5% active. HFF cells, HCMV-luciferase reporter, 72 h; hits give low values; in the data active = activity change below about -60%; inconclusive = no clear call, values can overlap the other calls; inactive = above about -39%
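Cell-based, HFFs, 1000 cells/well, 16 h 37C; cpds in DMSO + HCMV-luc, MOI 1 PFU/cell; 72 h 37C; OneGlo luminescence after 5 min RT; norm. to buffer vs Salinomycin 10uM.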
Sm TGR block – inhibitors of Schistosoma mansoni thioredoxin glutathione reductase. Q962Y6. purified TGR, DTNB reduction, TNB absorbance 405 nm. Potency, µM (series often up to 114 µM), inactives show at the highest dose activity change, negative = inhibition, actives largely listed as inhibitors. 360,000 tested, 3% active. AID 485364; also: potency is read from the fitted curve at half-maximal effect; nearly all actives have a fitted effect of over 60% in size
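First, TGR (20 nM dispensed) and NADPH were mixed with compound. Second, a 15 min room-temperature incubation followed. Third, further NADPH and then DTNB were added to start the reaction. Finally, TNB absorbance was monitored kinetically.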
Pf growth 48h – P. falciparum growth inhibition at 48 hours (one generation). 310,000 tested, 5.9% active. Potency, µM (top dose mostly 28.7 µM), for inactives: at the top dose activity change, negative = inhibition, most hits filed as inhibitors. AID 504832. P. falciparum luciferase growth in erythrocytes, 48 h; also: potency is read from the fitted curve at half-maximal effect
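Here the parasites carry a stable luciferase gene and grow inside erythrocytes in Albumax-based RPMI medium with compound for one erythrocytic cycle. Activity is scored as loss of luminescent signal.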
Giardia FBPA inh – Giardia lamblia aldolase inhibition; A8B2U2; AID 2451; Potency, µM (titrated, usually from 59.6 µM), for the others: top-dose activity, negative = inhibition, actives largely listed as inhibitors; purified Giardia FBPA; 290,000 tested, 0.71% active; also: potency is read from the fitted curve at half-maximal effect; nearly all actives have a fitted effect of over 55% in size
Target sequence (A8B2U2 whole entry, looked up): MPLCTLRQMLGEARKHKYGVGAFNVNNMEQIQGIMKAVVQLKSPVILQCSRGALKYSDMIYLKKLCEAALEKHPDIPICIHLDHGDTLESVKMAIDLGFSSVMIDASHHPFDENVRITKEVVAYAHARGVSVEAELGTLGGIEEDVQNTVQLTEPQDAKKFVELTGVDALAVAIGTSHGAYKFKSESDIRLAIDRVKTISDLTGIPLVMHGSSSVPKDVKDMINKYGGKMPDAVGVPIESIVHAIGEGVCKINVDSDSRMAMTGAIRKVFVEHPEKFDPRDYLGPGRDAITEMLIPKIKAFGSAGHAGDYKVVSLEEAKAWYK
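40 nM FBPA preincubated 10 min at RT with compound (up to 57.5 uM final), then substrate plus GAPDH/TPI/NAD/arsenate coupling and diaphorase/resazurin added. Fluorescence read after 20 min at RT, 525/598 nm.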
Pf growth 96h – P. falciparum growth inhibition at 96 hours. 320,000 tested, 6.9% active. Potency, µM (top dose mostly 28.7 µM), inactives show at the top dose activity change, negative = inhibition, usual class: inhibitors. P. falciparum luciferase reporter growth, 96 h; also: potency is read from the fitted curve at half-maximal effect
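Erythrocytes infected with luciferase-expressing P. falciparum were dispensed at 2% hematocrit and 0.05% parasitemia (final), then incubated with compounds 96 hours at 37 C in 5% CO2. Luminescence after detection reagent addition reported growth.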
Active calls of the source: *; ? = inconclusive; nt = not tested or not shown; ! = not confirmed by another sample. The list is not random: actives were taken first. Their share in the collection is about 14%. Unless noted, calls follow the shape of the dose curve; as a rule, active = well fitted curve in the direction sought with a large enough effect; inconclusive = small, poorly fitted or top-dose-only effect, or another doubt; inactive = no such curve, though single readings can be large; an effect the other way counts as inactive or inconclusive. % is scaled to controls: 0 for no effect and ±100 for the full control effect.

SMILES	HCMV inh	Sm TGR block	Pf growth 48h	Giardia FBPA inh	Pf growth 96h
COc1ccc(NCc2cccn2-c2nnc(N3CCCCC3)s2)cc1OC	-8	45µM*	nt	nt	nt
Cn1nnc2cc(C(=O)Nc3ccccc3F)ccc21	41	10%	75%	4%	-7%
CCOC(=O)[C@@H]1[C@H]2COc3ccc(Br)cc3[C@@H]2N2C(=O)N(c3ccc(C)cc3)C(=O)[C@]12C	?	7%	?	5%	13µM*
CCOC(=O)c1cnc2ccc(OCC)cc2c1N(C)Cc1ccccc1	-16	4%	?	-1%	?
Cc1cccc([N+](=O)[O-])c1NC(=O)CSc1nnc2ccccn12	26	-3%	-12%	nt	?
O=C(NC1CCS(=O)(=O)C1)N1CCCCC1 (centres undefined)	15	-25%	nt	4%	4.1µM*
O=C(O)c1cc(-c2ccccc2)nc(-c2ccccc2)c1	81	2%	-4%	nt	?
O=C(NCC(=O)N(c1cccc(F)c1)C(C(=O)NC1CCCC1)c1ccco1)c1ccco1 (centres undefined)	-7	1%	1%	0%	-22%
CCOc1ccc(C2=C(C(=O)CC)Sc3nncn3N2C(=O)CC)cc1	-101*	-31%	nt	nt	nt
Cc1ccc(S(=O)(=O)N2CC3(C)CN(S(=O)(=O)c4ccc(C)cc4)CC(C)(C2)C3)cc1	-19	9%	?	0%	nt
O=C(Cc1ccc([N+](=O)[O-])cc1)Nc1ccon1	-27	-4%	7%	6%	?
CC(Sc1nnc(Cc2ccccc2)n1C)C(=O)NC1CC1 (centres undefined)	-15	-10%	-21%	nt	-25%
COc1cc(OC)c(OC)cc1CNC(=O)CCN1C(=O)c2cccc([N+](=O)[O-])c2C1=O	17	-18%	6%	-12%	15%
CCN1CCN(C(=O)c2cc(S(=O)(=O)Nc3ccc(S(C)(=O)=O)cc3)ccc2Cl)CC1	-1	8%	-16%	-1%	-2%
Oc1ccc(N=Nc2ccc3c(c2)OCO3)c2ccccc12	nt	-5%	?	10%	?
C#Cc1ccc(NC(=O)C2(C)CCN2C(=O)Cc2ccc(C(C)(C)C)cc2)cc1 (centres undefined)	-83*	nt	nt	nt	nt
CCOCCc1nn2c(=O)cc(CSCC(=O)Nc3cc(C)cc(C)c3)nc2s1	-62*	-12%	2%	3%	-9%
CCCN1C(=O)CC[C@@H](S(=O)(=O)c2ccccc2)[C@@H]1c1ccc(OC)cc1	-11	nt	nt	nt	nt
CC(=O)c1ccc(OCCCC(=O)NC2CCCc3ccccc32)cc1 (centres undefined)	-86*	10%	-13%	0%	-19%
COc1ccc(C(=O)Nc2ccccc2)cc1NC(=O)c1ccc([N+](=O)[O-])cc1	-16	2%	1%	5%	?
Cc1cccc2c1CC(C)(C)N=C2C1=C(O)CC(C)(C)CC1=O	22	1%	?	3%	13µM*
COc1cc(CNC(C)C23CC4CC(CC(C4)C2)C3)cc(OC)c1OC (centres undefined)	-39	0%	12µM*	-8%	?
CCCNC(=O)N(C)C[C@@H]1Oc2cc(Br)ccc2S(=O)(=O)N([C@@H](C)CO)C[C@H]1C	7	nt	nt	nt	nt
COc1ccc(-n2c(SCc3nc(-c4ccc(C)cc4)no3)nnc2-c2ccncc2)cc1	-31	1%	nt	nt	nt
COc1ccc(CNCc2cc(Cl)ccc2O)cc1	-28	-3%	9.3µM*	nt	13µM*
SMILES	HCMV inh	Sm TGR block	Pf growth 48h	Giardia FBPA inh	Pf growth 96h
Cc1ccc(Cl)c(OCC(=O)Nc2cc(S(=O)(=O)N3CCOCC3)ccc2N2CCCC2)c1	-19	-8%	12µM*	2%	8.3µM*
Cc1cc(N2CCN(C3CCCC3)CC2)n2c(nc3ccccc32)c1C#N	-37	-21%	0.29µM*	2%	0.23µM*
NC(=O)NC(=O)C[n+]1cccc(/C=N/O)c1	-16	7%	0%	2%	10µM*
COc1ccc(-n2c(C)nc3c(cnn3-c3ccc(Cl)cc3)c2=O)cc1	-77*	10%	-13%	-2%	23%
COC(=O)CSc1nc(C)cc(N2CCOCC2)n1	61	2%	13%	0%	61%
Cc1ccc2oc(/N=C(\N)NC(=O)C(C)(C)C)nc2c1	-90*	11%	-88%	4%	-16%
CC(OC(=O)c1ccc(F)c(S(=O)(=O)N2CCOCC2)c1)C(=O)NC1CCCC1 (centres undefined)	?	-3%	4%	nt	2%
COc1ccc(-c2ccc(-c3nc4ccc(C)cn4c3NC3CCCCC3)cc2OC)cc1	14	1%	12µM*	nt	12µM*
